system: PPARg DBDmut:RXRa IVT, anti-PPARg (DBD mutation: PPARg1 K132A/R137A, NR concentration 270 nM, RXRa partner concentration 90 nM); test: PBM binding z-score (relative to random genomic background probes); higher = stronger binding; sequences stand for … in GC…GCGATTGACAGCGTAGAATGAAGG
Procedure, shortened: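 Random background probes are the reference for binding z-scores. These scores derive from regression-normalized fluorescence on custom Agilent 4×180K protein-binding microarrays incubated 1 h with ligand-free nuclear receptor dimers. Binding was detected with antibodies against each partner (one per run).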

Row | Sequence | PBM binding z-score
1 | CATACAGGGTCAGCAAGGCCAGAGTAGGGACGGC | 0.587
2 | CCTACTGGGCCAAAAAAGTCATTGATGCCGATAA | -0.158
3 | CCAGACAGGTGGAAGGTAACTCAGTCTGGTACGC | -1.35
4 | GCTAGTTGGTCAGTAAAGGGTCACACACCGGTCG | -0.362
5 | TCTTGTAGCTCAAGCAGGTTAAGAAAGCCTGAGT | -0.768
6 | ACTAGCAGGCCAAGGGTCACTAAAGATTAGTCCG | 0.0188
7 | CCGACTGGGGCCAGGTTACCATAACGCACAGCCA | -1.52
8 | ATATGTAGGTTATCGGGTCATTCAATTTGCGCAT | 2.44
9 | CCTTTCGGGTCACTCCAGGTTATAGCATCGGAGT | 0.307
10 | ACAGACAGGTGAGTGAAGGTAACTCCGCTGGACG | -0.384
11 | TGTCAAAGTTCAACGGTAACGTAAGTATCCACAC | 1.07
12 | ATCTGTAGGTTAAGGGTCATTCAGGTTGGTTCGC | 1.73
13 | GGAAGGAGGGCAAAGTTGATAGCATCTGTCGACG | 0.789
14 | CGTCGAAGTTCAAGGTAACGTAACAGAAAGCAGC | 0.134
15 | AGTCAAAGTTCATCCAGGTAACGTAAGATATGCT | 1.21
16 | TAGCCTAGGTCATGGGCGAGTATACCACGCGAAC | 0.096
17 | CCAGACAGGTGAGAAGGTAACTAAGCCTCGATTA | -0.627
18 | CATACAGGGTCAGCTACGCCAGAGTAGGGACGGC | 0.652
19 | CATACAGGGTCAGCGAGGCCAGAGTAGGGACGGC | 0.657
20 | AATACAGGGTCATCGCAGGCCAGAGTACGCACAG | 1.54
21 | TCATATAGGAAATACAGGTGAAAGTCGGCATCTA | 1.58
22 | TTACCAAGGTGGGCTGAGGTCGTTGATCCAACTC | -0.362

Reference: the supplement of paper PMC6555819
